Data as given in PubChem BioAssay (NCI).
The panel holds about 83,000 compounds, 20% with a hit somewhere; the sample as a whole holds those more often.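 Step 1: grow cells in 96-well plates. Step 2: add test compound at a single concentration. Step 3: incubate 48 h. Step 4: record percent growth.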 The source made the active and inactive calls.

System: SK-MEL-28 melanoma
Experiment: NCI-60 one-dose screen, 48 h (100 = growth as untreated, 0 = no growth, -100 = all killed)
Conditions: 10 µM unless noted
Procedure: Growth inhibition of the SK-MEL-28 human tumor cell line is measured as a screen for anti-cancer activity. Cells are grown in 96 well plates and exposed to the test compound for 48 hours. Compounds are tested at a single concentration, which is 10^-5 M for most compounds. The reported endpoint is percent growth (GI% or GIPRCNT), where numbers from 0 - 100% represent growth inhibition, and numbers from -100% - 0 represent cell death. For example, a value of 40 represents 60% growth inhibition. A value of 0 means no net growth occurred over the course of the experiment. A value of -40 indicates 40% of cells at the beginning of the experiment died by the end of the experiment. A value of -100 means all cells are dead at the end of the experiment.
NCI-60 Human Tumor Cell Lines Screen was performed using the standard one-dose NCI protocol, which is described in more detail at https://dtp.cancer.gov/discovery_development/nci-60/default.htm.
Compounds with GIPRCNT values below 10 were considered active. Activity score was based on GIPRCNT using the following formula: […]
Score is 0 for GIPRCNT values of 100 or above, 50 for GIPRCNT values of 0, and 100 for GIPRCNT values of -100.

Row | Structure (SMILES) | growth
1 | C=C(C)[C@@H]1CC[C@]2(C(=O)OC)CC[C@]3(C)[C@H](CC[C@@H]4[C@@]5(C)C/C(=C/c6cccc(I)c6)C(=O)C(C)(C)[C@@H]5CC[C@]43C)[C@@H]12 | 104% (inactive)
2 | CC(=O)c1cc2c(N)c(C(=O)Nc3cccc(F)c3C)sc2nc1C | 97.4% (inactive)
3 | COc1cc(-c2nc3ccccc3[nH]2)ccc1OCC(=O)N=Nc1c(O)[nH]c2ccc(Cl)cc12 | -65.4% (active)
4 | O=C(/C=C/c1cc(CN2CCOCC2)c(O)c2ncccc12)c1cc(CN2CCOCC2)c(O)c2ncccc12 | 37% (inactive)
5 | COc1cccc(Nc2nc(SC)nc(-c3cccc([N+](=O)[O-])c3)c2C#N)c1 | 76.3% (inactive)
6 | O=C(O)COc1ccc(Cl)cc1C1CCCCC1 | 108% (inactive)
7 | CCOC(=O)c1sc2nc(-c3cccc(O)c3)nc(N3CCOCC3)c2c1C | 63.7% (inactive)
8 | OCC(O)c1nc2ccc3[nH]ncc3c2c2c1CCCC2 (stereo not given) | -3.58% (active)
9 | Clc1ccc2c(NCCNc3nc(N4CCOCC4)nc4ccccc34)ccnc2c1 | -47.5% (active)
10 | OCCNc1nccc(N2CCN(c3ccnc4cc(Cl)ccc34)CC2)n1 | 94% (inactive)
11 | COc1ccc(-n2nc(C)c3c(Nc4ccc(NC(=O)Nc5ccc(Cl)c(C(F)(F)F)c5)cc4)ncnc32)cc1 | 4.78% (active)
12 | N#C/C(=C\c1ccc(-c2cc(C(F)(F)F)ccc2Cl)o1)c1nc(-c2ccco2)cs1 | 108% (inactive)
13 | Cc1nc2ccccc2n1C(=O)C[C@@H]1NC(=S)NC1=O | 99.2% (inactive)
14 | COc1cc(C2CC(=O)c3ccccc3N2)cc(OC)c1OC (stereo not given) | 107% (inactive)
15 | CCNC(=O)Oc1ccc(/C(=C(\C)c2ccc(Cl)cc2)c2ccc(OCCN3CCCCC3)cc2)cc1 | -30.4% (active)
16 | CC(=O)NCC1c2c(n(C)c3c(Cl)c(Cl)ccc23)C(=O)NC1(C)C (stereo not given) | 111% (inactive)
17 | CNC(=O)c1cc(Oc2ccc(NC(=O)Nc3ccc(Cl)c(SC)c3)c(F)c2)ccn1 | 56.7% (inactive)
18 | COc1cc(-c2nn(-c3ccc(Br)cc3)cc2C(=O)O)ccc1O | 119% (inactive)
19 | COc1cc(-c2nc3ccccc3[nH]2)ccc1OCc1nnc(-c2ccc(CC(C)C)cc2)o1 | 93.5% (inactive)
20 | COc1ccc(C(=S)N2CCN(c3cccc(Cl)c3)CC2)cc1 | 103% (inactive)

Row | Structure (SMILES) | growth
21 | Nc1ccc(-c2cc3c(Nc4ccc(Oc5cccc(C(F)(F)F)c5)c(Cl)c4)ncnc3s2)cc1 | 83.1% (inactive)
22 | Cn1ncc2c(=O)nc3c(-c4ccccc4)n[nH]n3c21 | 138% (inactive)
23 | O=C1C=CC(=O)N1c1ccc2c(c1)Cc1cc(F)ccc1-2 | 99.9% (inactive)
24 | FC(F)(F)c1[nH]ncc1-c1nc2ccc3n[nH]c(C#Cc4cccnc4)c3c2c2c1CCCC2 | 32.4% (inactive)
25 | CCN1CCN(c2nc(NCCNc3ccnc4cc(Cl)ccc34)c3ccccc3n2)CC1 | -60.1% (active)
26 | CCN(CC)S(=O)(=O)c1ccc(OC)c(NC(=O)c2[nH]c(C)c3c2CCCCC3=O)c1 | 55.7% (inactive)
27 | CC(=O)OCCC/C(=C/c1cc2ccccc2c2ccccc12)[N+](=O)[O-] | -99.5% (active)
28 | CCCCN(CCCC)CCCn1c(-c2ccccc2)ccc1-c1ccccc1 | 88.8% (inactive)
29 | N#CCCN=Nc1c(O)[nH]c2ccc([N+](=O)[O-])cc12 | 112% (inactive)
30 | CN1CCN(CCCOc2cccc3nc(Nc4ccc(Cl)c(F)c4)ccc23)CC1 | 18.1% (inactive)
31 | CCN(CC)c1ccc(-c2cc(-c3cc(OC)c(OC)c(OC)c3)nc(N3CCOCC3)c2C#N)cc1 | 21.8% (inactive)
32 | NC(=O)c1cc(I)ccc1NC(=O)/C=C/c1ccccc1Cl | 38% (inactive)
33 | Clc1ccc2c(NCCCCNc3nc(N4CCCCC4)nc4ccccc34)ccnc2c1 | -71.1% (active)
34 | CC(=O)c1nc2ccccc2n1CC(=O)c1cccc(Cl)c1 | 67.7% (inactive)
35 | COc1ccc(-c2nn(-c3ccc(Cl)cc3)cc2-c2nc3ccccc3[nH]2)cc1 | 99.5% (inactive)
36 | O=c1cc(/C(=C2/C=CC=N2)c2ccc[nH]2)c2cc(Cl)ccc2o1 | 61.8% (inactive)
37 | COc1ccc(-c2nc3ccc(-c4nc5ccc(N6CCN(C)CC6)cc5[nH]4)cc3[nH]2)cc1OC | 39% (inactive)
38 | CC(C)CC1C(=O)N2CCC[C@H]2C2(O)O[C@](NC(=O)C3C=C4c5cccc6[nH]c(Br)c(c56)C[C@H]4N(C)C3)(C(C)C)C(=O)N12 (stereo not given in full) | 91.3% (inactive)
39 | Cc1cc(Nc2ccc(C)c(Cl)c2)n2nc(C(F)(F)F)nc2n1 | 82.8% (inactive)
40 | COc1ccc(N=Nc2nccs2)c(O)c1 | 81.4% (inactive)
